For 17 compounds, composite z-score and z-score results are on record in PubChem BioAssay.

Test [1] concerns XIP peptide (Xip251-270) binding. As to the kind of experiment: XIP fragment 251-270 binding compounds – biochemical, small-molecule microarray, fluorescence 635/667 nm, 0.1 µg/mL protein, primary screen (AID 1182). To be noted: fluorescent protein binding, 635 nm, higher = more signal, called active from +8 up or from −8 down.
A further test deals with XIP peptide (Xip251-270). As to the kind of experiment: compounds binding XIP fragment 251-270 – biochemical, small-molecule microarray, fluorescence 635/667 nm, 0.5 µg/mL protein, primary screen (AID 1183). Conditions: fluorescence 635 nm, higher = more signal.
A short description of test [2]: blood-stage malaria parasite viability loss – strain 3D7, DAPI fluorescence, 100 nL, primary screen (AID 1184).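 Also: parasites grown inside human red blood cells in medium with human serum.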 To be noted: P. falciparum 3D7 growth, 3 d, higher = more signal.
The target in test [3] is Homeobox protein Hox-A13 (Mus musculus) (UniProt Q62424). As to the kind of experiment: disruptors of Hoxa13 oligonucleotide interaction – biochemical, fluorescence polarization, labeled oligonucleotide, primary screen (AID 1185). To be noted: Hoxa13:DNA binding, 15 min, higher = more signal, called active from +8 up or from −8 down.
Chain of Homeobox protein Hox-A13 (Mus musculus) (Q62424 whole entry, looked up): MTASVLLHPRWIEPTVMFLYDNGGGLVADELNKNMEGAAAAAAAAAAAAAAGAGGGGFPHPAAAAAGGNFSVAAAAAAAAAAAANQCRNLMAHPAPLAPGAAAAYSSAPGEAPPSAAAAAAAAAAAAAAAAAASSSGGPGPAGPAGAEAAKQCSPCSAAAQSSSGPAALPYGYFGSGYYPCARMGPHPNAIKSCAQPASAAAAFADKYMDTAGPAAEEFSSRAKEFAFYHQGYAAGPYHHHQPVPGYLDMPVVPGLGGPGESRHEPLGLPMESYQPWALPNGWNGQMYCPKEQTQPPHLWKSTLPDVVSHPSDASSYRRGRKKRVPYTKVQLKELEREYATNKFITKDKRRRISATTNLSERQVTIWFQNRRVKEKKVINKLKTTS
Test [4] in a line: blockers of DNA damage checkpoint Chk1 activation – imaging, HeLa, hydroxyurea, phospho-Chk1 antibody, percent positive cells, primary screen (AID 1186). Conditions: hydroxyurea-induced phospho-Chk1 immunofluorescence imaging, higher = more signal.
Test [5] can be described thus: blockers of DNA damage checkpoint Chk1 activation – imaging, HeLa, hydroxyurea, phospho-Chk1 nuclear intensity, primary screen (AID 1187). To be noted: hydroxyurea-induced phospho-Chk1 immunofluorescence imaging, higher = more signal.

Each structure is given as a SMILES string. Active and inactive are the calls of the source. Unless noted, no rule for the calls is given here.

With `O=C1OCCC/C=C\[C@H]2OC34C=CCN(Cc5ccccc5)C(=O)[C@H]3N(CCO)C(=O)[C@@H]4C12` (some centres not stated), the results for the composite z-score (in test [1]; in the test with XIP peptide (Xip251-270)) were 1.68 (inactive) and -0.0058, respectively. The z-score was 0.499 in test [2], -5.69 (inactive) in test [3], -0.909 (inactive) in test [4] and -0.375 (inactive) in test [5].

Regarding `CCOC(=O)C=C1C[C@@H](c2cccc([N+](=O)[O-])c2)O[C@@H](c2cccc([N+](=O)[O-])c2)O1`, the composite z-score was 0.232 (inactive) in test [1] and 0.673 with XIP peptide (Xip251-270). The z-score in test [2] was -2.18; in test [3], 0.392 (inactive); in test [4], -0.447 (inactive); in test [5], -0.443 (inactive).

`CC(C)N1C(=O)[C@@]2(Cc3ccccc31)c1ccccc1C(=O)N(Cc1ccccc1)[C@H]2c1ccc(CO)cc1`: the composite z-score in test [1] is -0.205 (inactive); in the test on XIP peptide (Xip251-270), -0.0467. The z-score in test [2] was -0.32; in test [3], -0.075 (inactive); in test [4] it was 0.273 (inactive); in test [5], 0.685 (inactive).

On to `O=C1N(Cc2ccccc2)Cc2ccccc2C[C@@]12COC(c1ccc(OCCCO)cc1)=N2`, for which the composite z-score in test [1] was 0.704 (inactive); with XIP peptide (Xip251-270), 0.311. Besides, the z-score in test [2] is -2.08; in test [3], -4.67 (inactive); in test [4], -0.266 (inactive); in test [5] it was 0.273 (inactive).

As to `CC(C)C(=C=CC[C@H](O)c1cccc(OCCO)c1)C[C@H](O)c1ccccn1`, the composite z-score in test [1] was 0.549 (inactive); in the test with XIP peptide (Xip251-270) it was 0.806. Also, the z-score in test [2] was -0.991; in test [3], -3.81 (inactive); in test [4], -0.428 (inactive); in test [5], 0.321 (inactive).

With `CC(C)C[C@@H]1NC(=O)[C@@H]2C[C@H](C(=O)NCCCCCCNC(=O)CS)[C@H](c3ccc(O)cc3)N2C1=O`, the values for the composite z-score (in test [1]; with XIP peptide (Xip251-270)) were 3.03 (inactive) and 0.843, respectively. In addition, the z-score was -1.19 in test [2], -2.01 (inactive) in test [3], -0.265 (inactive) in test [4] and -0.1 (inactive) in test [5].

On to `C=CCC(OC(C)=O)[C@@H]1[C@@H](N(Cc2ccc(-c3ccccc3)cc2)C(=O)Cc2ccc(OC)cc2)c2cc(OCCCO)ccc2N1C(=O)c1ccc2ccccc2c1` (some centres not stated), for which the values for the composite z-score (in test [1]; in the test on XIP peptide (Xip251-270)) were -0.965 (inactive) and -0.0698, respectively. Besides, the z-score in test [2] is -2.9; in test [3], -1.72 (inactive); in test [4], 0.443 (inactive); in test [5] it was 0.209 (inactive).

Consider `O=C1c2ccccc2[C@@]2(Cc3ccccc3N(CC(F)(F)F)C2=O)[C@H](c2ccc(CO)cc2)N1Cc1ccccc1`, for which the composite z-score in test [1] was -0.158 (inactive); in the test on XIP peptide (Xip251-270) it was -0.48. Moreover, the z-score is -1.17 in test [2], 1.26 (inactive) in test [3], -0.191 (inactive) in test [4] and -0.494 (inactive) in test [5].

Consider `C[N+](C)(C)CCCC[C@@H]1NC(=O)[C@H]2C[C@@H](C(=O)NCCCCCN)[C@@H](c3ccc(O)cc3)N2C1=O`, for which the composite z-score in test [1] was 0.528 (inactive); with XIP peptide (Xip251-270), 0.69. Besides, the z-score in test [2] was 0.435; in test [3] it was -1.12 (inactive); in test [4], 0.932 (inactive); in test [5], 0.79 (inactive).

Consider `CO[C@H]1O[C@H](CO)[C@@H](OC(=O)Nc2cccc(F)c2)[C@H](OC(=O)Nc2ccc3c(c2)OCO3)[C@@H]1OC(=O)Nc1ccc2c(c1)OCO2`, for which the composite z-score in test [1] was 0.968 (inactive); in the test with XIP peptide (Xip251-270), 0.894. For the same compound, the z-score was -0.754 in test [2], -6.1 (inactive) in test [3], 0.223 (inactive) in test [4] and 0.613 (inactive) in test [5].

As for `[N-]=[N+]=NCc1ccccc1[C@H]1OC(c2ccc(OCCCO)cc2)=N[C@@]1(Cc1ccccc1N=[N+]=[N-])C(=O)N1CCOCC1`, the composite z-score in test [1] was -0.185 (inactive); in the test on XIP peptide (Xip251-270), 0.604. Further, the z-score in test [2] is -2.27; in test [3] it was -1.45 (inactive); in test [4] it was -0.332 (inactive); in test [5] it was 0.0967 (inactive).

Take `COc1cc(CO)cc(I)c1O[C@H]1C=C(C(=O)NCCO)C[C@@H](N(CCN2CCOCC2)C(=O)C2CCCO2)[C@@H]1O` (some centres not stated): the composite z-score is 0.0188 (inactive) in test [1] and 0.0326 in the test with XIP peptide (Xip251-270). Further, the z-score in test [2] was 0.0945; in test [3] it was -1.59 (inactive); in test [4], -0.866 (inactive); in test [5] it was -0.723 (inactive).

Turning to `CC[C@@H](O[Si](C#C[Si](C(C)C)(C(C)C)C(C)C)(C(C)C)C(C)C)c1cn([C@H](C)c2ccccc2)nn1`, the composite z-score in test [1] was -0.645 (inactive); with XIP peptide (Xip251-270), -0.0862. Besides, the z-score in test [2] is -0.38; in test [3], 0.0519 (inactive); in test [4], 0.0891 (inactive); in test [5], -0.469 (inactive).

Turning to `COC(=O)C(CC#Cc1ccc2c(c1)[C@]1(C(=O)N2)[C@H](c2ccc(OCCO)cc2)N2[C@H](c3ccccc3)[C@H](c3ccccc3)OC(=O)[C@H]2[C@@H]1C(N)=O)C(=O)OC`, the values for the composite z-score (in test [1]; with XIP peptide (Xip251-270)) were 0.372 (inactive) and 0.657, respectively. Also, the z-score in test [2] was -0.983; in test [3], -1.34 (inactive); in test [4] it was -0.143 (inactive); in test [5] it was -0.303 (inactive).

Take `COC(=O)C(CC#Cc1ccc2c(c1)[C@]1(C(=O)N2)[C@H](C(=O)NC[C@H](O)c2ccccc2)[C@H]2C(=O)O[C@H](c3ccccc3)[C@H](c3ccccc3)N2[C@@H]1c1ccc(O)cc1)C(=O)OC`: the composite z-score is 0.321 (inactive) in test [1] and 0.418 with XIP peptide (Xip251-270). For the same compound, the z-score in test [2] was -1.05; in test [3], -3.56 (inactive); in test [4], 0.288 (inactive); in test [5], 0.557 (inactive).

With `CN1C(=O)C2C=CC(C(O)c3ccc(I)cc3)N(N(c3ccccc3)c3ccccc3)C2C1=O` (configuration not stated), the values for the composite z-score (in test [1]; in the test with XIP peptide (Xip251-270)) were 0.157 (inactive) and 0.348, respectively. Moreover, the z-score in test [2] is 0.387; in test [3] it was -1.5 (inactive); in test [4], -0.839 (inactive); in test [5], -1.1 (inactive).

For the compound `C=CC[C@H](O)c1ccc(O)c2ccccc12`, the composite z-score was 0.0693 (inactive) in test [1] and 0.512 with XIP peptide (Xip251-270). Moreover, the z-score is -1.36 in test [2], -2.1 (inactive) in test [3], 0.835 (inactive) in test [4] and 1.01 (inactive) in test [5].
